Experimental data taken from PubChem BioAssay (EPA / NIEHS).
Where “and” joins values, the source holds several entries; their conditions need not be identical. Identical values can stand only once. Inconclusive results are not listed. A structure can be active in one record and inactive in another. Calls of active or inactive are those of the source. The calls were made as follows, unless noted: active = hit-call score of the fitted dose curve at least 0.9, where 1 is the maximum; inconclusive = response in the unintended direction; inactive = score below 0.9.

Assays:
[1] = ATG_TCF_b_cat_CIS: Attagene CIS-FACTORIAL HepG2 Assay for human T-Cell-Factor with beta-catenin (TCF/b-cat) (AID 2282965; active = hit-call score of the fitted dose curve at least 0.9, where 1 is the maximum; inactive = score below 0.9); details: HepG2 TCF/beta-catenin cis-reporter transcription, actives raise or lower the signal
Method in brief: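 HepG2 cells transiently transfected with multiple cis-promoter-regulated reporter transcription units, so endogenous transcription factor activity is measured. Reporter mRNA read 24 hours after dosing by RT-PCR, fluorescent labelling and capillary electrophoresis; bidirectional fitting against DMSO.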

[2] = ATG_TAL_CIS: Attagene CIS-FACTORIAL HepG2 Assay for human TAL Basal Promoter (AID 2282966; active = hit-call score of the fitted dose curve at least 0.9, where 1 is the maximum; inactive = score below 0.9;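 also: background control endpoint measuring basal TAL promoter reporter mRNA not a specific factor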); details: HepG2 Attagene cis-factorial TAL promoter reporter; actives raise or lower the signal
Method in brief: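 Fluorescence of labelled reporter cDNA fragments, resolved by capillary electrophoresis, gave the readout. Human HepG2 liver cells carried transiently transfected cis-element reporter units and were treated for 24 hours; activity was fitted bidirectionally against DMSO.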

[3] = ATG_TGFb_CIS: Attagene CIS-FACTORIAL HepG2 Assay for human Transforming Growth Factor (TGF) (AID 2282967; active = hit-call score of the fitted dose curve at least 0.9, where 1 is the maximum; inactive = score below 0.9); details: HepG2 Attagene CIS TGFb reporter, mRNA transcription; actives raise or lower the signal
Method in brief: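 After a 24-hour incubation with compound, transfected HepG2 cells were lysed for RNA; reporter cDNA was amplified, fluorescently end-labeled and separated by CE. DMSO served as baseline for bidirectional fits.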

[4] = ATG_VDRE_CIS: Attagene CIS-FACTORIAL HepG2 Assay for human Vitamin D Receptor Element (VDRE) (AID 2282968; active = hit-call score of the fitted dose curve at least 0.9, where 1 is the maximum; inactive = score below 0.9); details: HepG2 VDRE cis-reporter transcription, actives raise or lower the signal
Method in brief: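 HepG2 cells transiently transfected with cis-element reporter units, dosed 24 h; reporter mRNA measured by RT-PCR, 6-FAM labeling, HpaI digestion and capillary electrophoresis. Activity fitted bidirectionally against DMSO baseline.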

[5] = target: Nuclear receptor subfamily 1 group I member 3 (Homo sapiens) (UniProt Q14994); assay: ATG_CAR_TRANS: Attagene TRANS-FACTORIAL HepG2 Assay for human Constitutive Androstane Receptor (CAR) (AID 2282969); details: HepG2 Attagene TRANS-FACTORIAL CAR reporter;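 also: activators raise reporter mRNA above DMSO so AC50 marks induction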
Nuclear receptor subfamily 1 group I member 3 (Homo sapiens), sequence (Q14994 whole entry, looked up, the tested form may be a part): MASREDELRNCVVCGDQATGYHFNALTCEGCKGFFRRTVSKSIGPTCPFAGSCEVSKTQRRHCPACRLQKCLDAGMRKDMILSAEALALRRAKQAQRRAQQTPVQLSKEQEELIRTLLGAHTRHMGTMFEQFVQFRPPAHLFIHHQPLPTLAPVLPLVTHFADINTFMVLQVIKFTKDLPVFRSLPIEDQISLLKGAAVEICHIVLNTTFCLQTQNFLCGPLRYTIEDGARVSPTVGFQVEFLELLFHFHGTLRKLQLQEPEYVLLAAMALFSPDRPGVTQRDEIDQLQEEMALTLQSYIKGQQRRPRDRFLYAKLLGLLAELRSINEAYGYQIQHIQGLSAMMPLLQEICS
Method in brief: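 HepG2 cells transiently transfected with multiplexed GAL4-UAS reporter units expressing chimeric NR-Gal4 proteins; compound exposure 24 h. Reporter mRNA measured by RT-PCR, 6-FAM labelling, HpaI digestion and capillary electrophoresis; gain-of-signal fitted against DMSO baseline.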

[6] = target: X-box-binding protein 1 (Homo sapiens) (UniProt P17861); assay: ATG_Xbp1_CIS: Attagene CIS-FACTORIAL HepG2 Assay for human X-box Binding Protein 1 (XBP1) (AID 2282972; active = hit-call score of the fitted dose curve at least 0.9, where 1 is the maximum; inactive = score below 0.9); details: HepG2 XBP1 cis-element reporter, Attagene multiplex; actives raise or lower the signal
X-box-binding protein 1 (Homo sapiens), sequence (P17861 whole entry, looked up): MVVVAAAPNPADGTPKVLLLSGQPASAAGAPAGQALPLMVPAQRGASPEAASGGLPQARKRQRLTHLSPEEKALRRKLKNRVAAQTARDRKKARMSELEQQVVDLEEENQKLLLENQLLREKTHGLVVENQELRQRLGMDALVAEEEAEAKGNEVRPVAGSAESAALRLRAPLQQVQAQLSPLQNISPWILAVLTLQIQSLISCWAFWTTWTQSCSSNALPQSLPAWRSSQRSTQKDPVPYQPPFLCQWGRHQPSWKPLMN
Method in brief: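 After a 24-hour chemical exposure of HepG2 cells carrying cis-regulated reporters, reporter mRNA levels are assessed. Quantification uses RT-PCR, 6-FAM labelling and capillary electrophoresis. Gain- or loss-of-signal is fitted against DMSO.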

[7] = target: Androgen receptor (Homo sapiens) (UniProt P10275); assay: ATG_AR_TRANS: Attagene TRANS-FACTORIAL HepG2 Assay for human Androgen Receptor (AR) (AID 2282973); details: HepG2 Attagene TRANS-FACTORIAL AR reporter transcription
Androgen receptor (Homo sapiens), sequence (P10275 whole entry, looked up, the tested form may be a part): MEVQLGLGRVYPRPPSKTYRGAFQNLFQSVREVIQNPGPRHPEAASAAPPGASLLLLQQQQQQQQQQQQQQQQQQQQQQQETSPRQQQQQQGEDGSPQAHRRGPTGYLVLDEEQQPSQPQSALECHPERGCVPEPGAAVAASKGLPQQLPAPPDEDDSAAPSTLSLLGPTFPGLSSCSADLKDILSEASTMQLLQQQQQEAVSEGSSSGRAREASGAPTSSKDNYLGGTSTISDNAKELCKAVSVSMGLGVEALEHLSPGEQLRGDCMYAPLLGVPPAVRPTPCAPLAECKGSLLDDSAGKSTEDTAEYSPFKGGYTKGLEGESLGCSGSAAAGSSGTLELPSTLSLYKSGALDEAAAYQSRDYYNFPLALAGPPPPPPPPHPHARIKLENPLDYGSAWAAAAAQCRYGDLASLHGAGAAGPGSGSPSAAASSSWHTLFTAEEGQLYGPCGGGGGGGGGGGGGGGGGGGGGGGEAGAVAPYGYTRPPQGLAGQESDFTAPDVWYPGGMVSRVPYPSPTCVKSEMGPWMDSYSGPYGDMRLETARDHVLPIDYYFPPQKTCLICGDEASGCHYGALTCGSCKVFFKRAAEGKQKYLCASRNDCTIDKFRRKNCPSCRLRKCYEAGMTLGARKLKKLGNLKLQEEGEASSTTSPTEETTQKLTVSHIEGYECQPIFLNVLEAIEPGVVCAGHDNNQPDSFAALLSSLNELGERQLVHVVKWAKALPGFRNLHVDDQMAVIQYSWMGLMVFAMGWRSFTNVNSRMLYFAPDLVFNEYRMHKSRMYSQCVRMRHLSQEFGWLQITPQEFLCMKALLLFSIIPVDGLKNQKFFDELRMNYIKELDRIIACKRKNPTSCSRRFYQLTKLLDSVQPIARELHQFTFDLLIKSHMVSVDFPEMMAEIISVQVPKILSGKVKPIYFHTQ
Method in brief: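 Steps: transfect HepG2 with multiple GAL4-UAS reporter transcription units (TRANS format, exogenous NR-Gal4 protein); dose 24 h; isolate RNA, reverse-transcribe, PCR-amplify, FAM-label, HpaI-digest; resolve by capillary electrophoresis. Positive direction vs DMSO.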

[8] = ATG_M_19_TRANS: Attagene TRANS-FACTORIAL HepG2 Assay for M19 Transcription Factor (Internal Marker) (AID 2282974); details: HepG2 Attagene TRANS-FACTORIAL M19 internal marker reporter
Method in brief: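 Multiplexed TRANS format: HepG2 liver cells bearing transient GAL4-UAS reporter units, chemical treatment 24 h, reporter transcripts quantified by RT-PCR plus capillary electrophoresis. DMSO defines baseline.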

[9] = target: Glucocorticoid receptor (Homo sapiens) (UniProt P04150); assay: ATG_GR_TRANS: Attagene TRANS-FACTORIAL HepG2 Assay for human Glucocorticoid Receptor (GR) (AID 2282978); details: HepG2 Attagene TRANS GR reporter, mRNA transcription;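 also: activators score as hits since higher reporter transcript over DMSO is fitted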
Glucocorticoid receptor (Homo sapiens), sequence (P04150 whole entry, looked up, the tested form may be a part): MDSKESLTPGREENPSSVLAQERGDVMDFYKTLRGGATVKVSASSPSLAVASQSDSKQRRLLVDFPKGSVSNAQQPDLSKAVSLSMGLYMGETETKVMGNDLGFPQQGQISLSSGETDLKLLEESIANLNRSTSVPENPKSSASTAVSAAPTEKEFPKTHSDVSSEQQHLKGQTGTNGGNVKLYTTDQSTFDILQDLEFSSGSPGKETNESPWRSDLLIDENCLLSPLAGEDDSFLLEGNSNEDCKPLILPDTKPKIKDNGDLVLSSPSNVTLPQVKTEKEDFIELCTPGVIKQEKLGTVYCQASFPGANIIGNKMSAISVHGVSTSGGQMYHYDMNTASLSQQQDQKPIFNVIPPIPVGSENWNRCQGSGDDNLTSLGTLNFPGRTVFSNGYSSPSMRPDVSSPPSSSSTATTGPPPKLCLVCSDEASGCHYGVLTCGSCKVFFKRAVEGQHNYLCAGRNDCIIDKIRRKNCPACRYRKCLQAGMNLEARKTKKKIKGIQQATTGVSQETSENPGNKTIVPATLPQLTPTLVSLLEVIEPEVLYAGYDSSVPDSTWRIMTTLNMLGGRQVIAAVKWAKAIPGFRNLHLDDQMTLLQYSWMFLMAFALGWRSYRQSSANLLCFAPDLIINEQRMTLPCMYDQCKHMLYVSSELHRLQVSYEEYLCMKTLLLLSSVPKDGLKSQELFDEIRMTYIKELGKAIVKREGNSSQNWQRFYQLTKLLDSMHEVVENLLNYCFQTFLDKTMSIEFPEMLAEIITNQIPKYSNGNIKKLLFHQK
Method in brief: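 Transiently transfected HepG2 cells express chimeric NR-GAL4 proteins acting on GAL4-UAS reporter units. Compounds are applied for 24 h. mRNA induction over DMSO is measured by capillary electrophoresis.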

[10] = target: Oxysterols receptor LXR-alpha (Homo sapiens) (UniProt Q13133); assay: ATG_LXRa_TRANS: Attagene TRANS-FACTORIAL HepG2 Assay for human Liver X Receptor alpha (LXRa) (AID 2282980); details: HepG2 Attagene TRANS reporter, LXRa transactivation
Oxysterols receptor LXR-alpha (Homo sapiens), sequence (Q13133 whole entry, looked up, the tested form may be a part): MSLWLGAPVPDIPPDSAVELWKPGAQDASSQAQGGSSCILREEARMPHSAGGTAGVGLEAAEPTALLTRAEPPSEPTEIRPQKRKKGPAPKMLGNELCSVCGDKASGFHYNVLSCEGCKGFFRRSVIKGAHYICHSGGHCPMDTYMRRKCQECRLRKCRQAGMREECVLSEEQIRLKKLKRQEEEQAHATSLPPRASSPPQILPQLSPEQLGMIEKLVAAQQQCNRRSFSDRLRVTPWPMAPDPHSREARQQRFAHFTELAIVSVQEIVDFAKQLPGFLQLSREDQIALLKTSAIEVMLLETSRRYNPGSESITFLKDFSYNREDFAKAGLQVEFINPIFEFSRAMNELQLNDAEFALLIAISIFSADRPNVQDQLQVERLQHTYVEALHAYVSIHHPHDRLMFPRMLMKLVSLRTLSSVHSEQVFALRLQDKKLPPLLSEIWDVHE
Method in brief: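 Transfect HepG2 with GAL4-UAS multiplex reporter constructs (TRANS format, chimeric receptor-GAL4); treat 24 h; extract RNA, reverse-transcribe, PCR-amplify, FAM-label, HpaI-digest; resolve fragments by capillary electrophoresis. Upward response vs DMSO.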

[11] = ATG_M_06_TRANS: Attagene TRANS-FACTORIAL HepG2 Assay for M06 Transcription Factor (Internal Marker) (AID 2282983); details: HepG2 Attagene TRANS M06 internal marker reporter;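 also: reporter transcript level by RT-PCR then capillary electrophoresis fluorescence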
Method in brief: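 Transfect HepG2 with MRTUs → dose compounds 24 h → isolate RNA, oligo(dT) RT → PCR with reporter primers → 6-FAM primer extension → HpaI digest → CE fragment analysis. Positive direction vs DMSO.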

[12] = ATG_M_32_TRANS: Attagene TRANS-FACTORIAL HepG2 Assay for M32 Transcription Factor (Internal Marker) (AID 2282984); details: HepG2 Attagene TRANS M32 internal marker reporter
Method in brief: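 HepG2 cells transiently transfected with multiple GAL4-UAS reporter transcription units, dosed for 24 hours; reporter mRNA quantified by RT-PCR, 6-FAM primer extension, HpaI digestion and capillary electrophoresis. Gain-of-signal fitted versus DMSO baseline; internal background-control marker.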

[13] = target: Steroid hormone receptor ERR1 (Homo sapiens) (UniProt P11474); assay: ATG_ERRa_TRANS: Attagene TRANS-FACTORIAL HepG2 Assay for human Estrogen-Related Receptor alpha (ERRa) (AID 2282971); details: HepG2 Attagene TRANS reporter, ERRa transactivation
Steroid hormone receptor ERR1 (Homo sapiens), sequence (P11474 whole entry, looked up, the tested form may be a part): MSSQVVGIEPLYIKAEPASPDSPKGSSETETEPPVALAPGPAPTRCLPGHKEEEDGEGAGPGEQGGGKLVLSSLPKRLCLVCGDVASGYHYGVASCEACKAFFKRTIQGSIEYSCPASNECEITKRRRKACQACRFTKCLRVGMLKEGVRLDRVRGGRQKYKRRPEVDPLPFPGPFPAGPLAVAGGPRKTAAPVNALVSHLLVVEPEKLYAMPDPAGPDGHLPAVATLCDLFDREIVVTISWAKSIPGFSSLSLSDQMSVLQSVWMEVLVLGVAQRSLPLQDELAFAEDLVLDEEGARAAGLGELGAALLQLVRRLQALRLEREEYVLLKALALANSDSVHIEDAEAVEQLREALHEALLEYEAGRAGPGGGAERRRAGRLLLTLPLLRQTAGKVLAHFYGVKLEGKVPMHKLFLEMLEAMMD
Method in brief: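 Reporter transcript induction was quantified by RT-PCR and capillary electrophoresis of FAM-labelled, HpaI-cut products after 24 h treatment of HepG2 cells carrying transiently transfected GAL4-UAS reporter units and an exogenous ERRa-Gal4 fusion; activity scored as increase over DMSO.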

[14] = ATG_Hpa5_TRANS: Attagene TRANS-FACTORIAL HepG2 Assay for human GAL4-Hpa5 Hepatocyte Transcription Factor Basal Promoter (AID 2282975); details: HepG2 Attagene GAL4-Hpa5 transcription reporter;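 also: hits are increases in reporter mRNA over DMSO baseline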
Method in brief: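 Basal-promoter GAL4 background control within the HepG2 trans-factorial panel of transiently transfected reporter units. Reporter mRNA is measured 24 h after dosing by RT-PCR and capillary electrophoresis, fitted for gain of signal versus DMSO.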

[15] = target: Estrogen-related receptor gamma (Homo sapiens) (UniProt P62508); assay: ATG_ERRg_TRANS: Attagene TRANS-FACTORIAL HepG2 Assay for human Estrogen-Related Receptor gamma (ERRg) (AID 2282977); details: HepG2 Attagene TRANS reporter, ERRg transactivation;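 also: hits increase reporter signal over DMSO so potencies reflect activators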
Estrogen-related receptor gamma (Homo sapiens), sequence (P62508 whole entry, looked up, the tested form may be a part): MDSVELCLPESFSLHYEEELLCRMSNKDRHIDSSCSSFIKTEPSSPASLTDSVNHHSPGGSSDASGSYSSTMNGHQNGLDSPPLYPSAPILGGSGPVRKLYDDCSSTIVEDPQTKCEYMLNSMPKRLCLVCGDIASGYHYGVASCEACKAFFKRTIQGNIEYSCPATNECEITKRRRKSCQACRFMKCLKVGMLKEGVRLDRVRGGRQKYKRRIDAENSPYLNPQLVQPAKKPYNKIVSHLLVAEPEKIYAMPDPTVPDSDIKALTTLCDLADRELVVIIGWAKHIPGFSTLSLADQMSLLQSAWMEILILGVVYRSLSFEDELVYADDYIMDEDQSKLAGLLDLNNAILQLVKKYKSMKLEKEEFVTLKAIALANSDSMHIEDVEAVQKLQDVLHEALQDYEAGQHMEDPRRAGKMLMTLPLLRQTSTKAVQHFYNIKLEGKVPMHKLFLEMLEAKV
Method in brief: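 Transient HepG2 transfectants, 24 h compound exposure, GAL4-UAS reporter mRNA by RT-PCR/6-FAM labelling/capillary electrophoresis; positive direction vs DMSO.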

[16] = target: Bile acid receptor (Homo sapiens) (UniProt Q96RI1); assay: ATG_FXR_TRANS: Attagene TRANS-FACTORIAL HepG2 Assay for Farnesoid X Receptor (FXR) (AID 2282979); details: HepG2 Attagene TRANS FXR-GAL4 reporter transcription;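 also: hits raise reporter mRNA above DMSO so AC50 marks FXR activation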
Bile acid receptor (Homo sapiens), sequence (Q96RI1 whole entry, looked up, the tested form may be a part): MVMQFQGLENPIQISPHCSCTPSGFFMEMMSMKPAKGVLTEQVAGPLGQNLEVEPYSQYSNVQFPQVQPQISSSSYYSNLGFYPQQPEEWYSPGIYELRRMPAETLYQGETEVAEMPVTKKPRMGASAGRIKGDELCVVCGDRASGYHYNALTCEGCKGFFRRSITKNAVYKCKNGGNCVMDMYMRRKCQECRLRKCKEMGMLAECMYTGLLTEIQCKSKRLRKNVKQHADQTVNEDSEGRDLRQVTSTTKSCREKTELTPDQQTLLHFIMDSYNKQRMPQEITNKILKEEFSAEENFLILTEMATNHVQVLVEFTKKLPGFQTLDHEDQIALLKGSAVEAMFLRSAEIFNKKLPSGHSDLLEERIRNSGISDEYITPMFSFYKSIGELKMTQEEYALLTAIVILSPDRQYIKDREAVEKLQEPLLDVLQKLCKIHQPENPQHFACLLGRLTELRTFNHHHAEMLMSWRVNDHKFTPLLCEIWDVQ
Method in brief: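 Transient transfection of HepG2 with multiplexed GAL4-UAS reporter units; exogenous FXR-GAL4 chimera. Dose 24 h → TriZol RNA → oligo(dT) RT → PCR, 6-FAM primer extension, HpaI cut → CE. Gain vs DMSO.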

[17] = target: Oxysterols receptor LXR-beta (Homo sapiens) (UniProt P55055); assay: ATG_LXRb_TRANS: Attagene TRANS-FACTORIAL HepG2 Assay for human Liver X Receptor beta (LXRb) (AID 2282981); details: HepG2 Attagene TRANS GAL4-LXRb reporter, mRNA
Oxysterols receptor LXR-beta (Homo sapiens), sequence (P55055 whole entry, looked up, the tested form may be a part): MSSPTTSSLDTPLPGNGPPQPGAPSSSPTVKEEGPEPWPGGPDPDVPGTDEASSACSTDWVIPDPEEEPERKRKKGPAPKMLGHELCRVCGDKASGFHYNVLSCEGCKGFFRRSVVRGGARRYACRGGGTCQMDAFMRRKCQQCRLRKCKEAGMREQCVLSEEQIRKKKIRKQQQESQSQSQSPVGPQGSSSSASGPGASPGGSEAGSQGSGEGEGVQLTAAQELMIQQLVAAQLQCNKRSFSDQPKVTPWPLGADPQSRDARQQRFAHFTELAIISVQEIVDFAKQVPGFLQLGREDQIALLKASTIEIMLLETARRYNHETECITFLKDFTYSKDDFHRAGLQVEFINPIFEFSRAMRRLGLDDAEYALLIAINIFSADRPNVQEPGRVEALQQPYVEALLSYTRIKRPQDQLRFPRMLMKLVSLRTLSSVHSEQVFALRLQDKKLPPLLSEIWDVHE
Method in brief: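 HepG2 cells transiently transfected with multiple reporter transcription units carrying chimeric NR-Gal4 proteins acting on GAL4-UAS reporters; compound exposure 24 h. Reporter mRNA quantified by RT-PCR, 6-FAM labelling, HpaI digestion and capillary electrophoresis; gain of signal versus DMSO.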

Measured: AC50

CCOC(=O)CC(SP(=S)(OC)OC)C(=O)OCC (stereo not given)
active: [2] 0.00921 µM | [4] 20.2 µM and 29.4 µM | [6] 100 µM
inactive: [1] | [2] | [3] | [5] | [6] | [7] | [8] | [9] | [10] | [11] | [12]

CCCCNC(=O)OCC#CI
inactive: [1] | [2] | [3] | [4] | [5] | [13] | [6] | [14] | [15] | [9] | [16] | [10] | [17] | [11]
active: [1] 26.8 µM | [3] 25.4 µM | [4] 37 µM | [6] 45.5 µM

COC(=O)c1ccccc1C(=O)OC
inactive: [1] | [2] | [3] | [4] | [5] | [13] | [6] | [8] | [15] | [9] | [16] | [10] | [12]
